Hit rate of the full screen: of about 340,000 compounds, about 200 (0.059%) were called active. Cut-off read from the data, not from the text of the source: active = inhibition above about 34%; inactive = the rest. Only a selection was taken, and actives are over-represented in it overall.
Target: Diacylglycerol lipase-beta (Homo sapiens) (UniProt Q8NCG7)
Test: DAGLB lipase inhibitors, primary screen, biochemical, fluorescence, HTS (AID 504411);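 note: 0% = enzyme with vehicle and 100% = wells lacking enzyme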
Conditions: HEK293T DAGLB membrane lysate, EnzChek fluorogenic substrate; at 5.17 µM; active compounds read high

Chain of Diacylglycerol lipase-beta (Homo sapiens) (Q8NCG7 whole entry, looked up): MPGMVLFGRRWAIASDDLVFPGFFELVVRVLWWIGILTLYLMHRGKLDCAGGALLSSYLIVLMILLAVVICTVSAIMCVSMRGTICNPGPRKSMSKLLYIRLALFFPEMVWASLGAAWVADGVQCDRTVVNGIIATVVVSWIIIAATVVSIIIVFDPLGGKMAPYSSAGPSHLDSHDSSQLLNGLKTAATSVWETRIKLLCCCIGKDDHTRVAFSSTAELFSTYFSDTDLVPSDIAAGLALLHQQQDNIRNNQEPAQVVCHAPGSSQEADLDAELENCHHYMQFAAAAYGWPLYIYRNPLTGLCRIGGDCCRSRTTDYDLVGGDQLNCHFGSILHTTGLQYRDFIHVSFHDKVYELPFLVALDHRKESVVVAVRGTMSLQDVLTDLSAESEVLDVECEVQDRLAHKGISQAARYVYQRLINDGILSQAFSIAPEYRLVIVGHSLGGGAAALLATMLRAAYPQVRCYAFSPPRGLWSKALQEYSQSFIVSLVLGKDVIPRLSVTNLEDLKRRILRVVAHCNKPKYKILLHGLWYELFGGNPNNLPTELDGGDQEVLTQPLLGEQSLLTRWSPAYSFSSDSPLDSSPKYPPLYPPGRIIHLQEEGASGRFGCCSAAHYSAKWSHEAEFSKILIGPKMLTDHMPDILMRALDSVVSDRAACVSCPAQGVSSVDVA

Row | Structure (SMILES) | inhibition
1 | COc1ccccc1NS(=O)(=O)N(C)C | -1.14% (inactive)
2 | CCOC(=O)N1CCC(O)(c2cc(C)c(C)cc2C)CC1 | -4.76% (inactive)
3 | CCOc1ccc(Br)cc1S(=O)(=O)Nc1cccc(S(=O)(=O)N(CC)CC)c1 | -0.11% (inactive)
4 | COc1cc(NC(=O)CCS(=O)(=O)c2ccc3c(c2)oc(=O)n3C)cc(OC)c1 | -2.39% (inactive)
5 | Cc1ccc(-c2cc(C(F)(F)F)n3ncc(C(=O)N4CCCCC4c4cccnc4)c3n2)cc1 (configuration not stated) | 0.87% (inactive)
6 | Cc1oc2cc3oc(=O)ccc3cc2c1C | -1.48% (inactive)
7 | CCCN(CCC)S(=O)(=O)c1ccc(C(=O)N2CC3CCC(CC3)C2)cc1 | -8.08% (inactive)
8 | COCCCN1C(=O)C(CC(=O)NCc2cccs2)CC(C(=O)N2CCOCC2)=C1C (configuration not stated) | -1.14% (inactive)
9 | CCOC(=O)c1cnc2ccc(F)cc2c1Nc1ccc2c(c1)OCCO2 | -13.6% (inactive)
10 | Cc1ccc(OC(=O)c2c(C)nn(-c3ccccc3)c2C)cc1 | -9.87% (inactive)
11 | CC1(C)OC(=O)C(=CNC(CO)C(=O)O)C(=O)O1 (configuration not stated) | -0.76% (inactive)
12 | CC(=O)Nc1ccc(C(=O)Nc2cccc(S(=O)(=O)NC3=NCCC3)c2)cc1 | -2.22% (inactive)
13 | Cc1ccc(/C=N/NC(=O)COc2ccccc2-c2ccccc2)cc1 | -8.44% (inactive)
14 | O=C(Oc1cccc(N2C(=O)C3C4c5ccccc5C(c5ccccc54)C3C2=O)c1)c1ccco1 (configuration not stated) | 34.9% (active)
15 | O=c1c2ccccc2nc2n1C(CSCc1cccc(C(F)(F)F)c1)CS2 (configuration not stated) | -3.32% (inactive)
16 | COC(=O)CN1C(C)=Nc2ccc(Br)cc2C1c1ccccc1 (configuration not stated) | 0.08% (inactive)
17 | CCOC(=O)c1c(NC(=O)CCCN2CCOCC2)sc2c1CC(C)(C)OC2 | -0.04% (inactive)
18 | Cc1ccc(S(=O)(=O)N/N=C(\c2ccccc2)C2CC2)cc1 | 0.32% (inactive)
19 | Cc1nn(C)c(C)c1CN(C(=O)CCc1nnc(Cc2c[nH]c3ccccc23)o1)C(C)C | 1.36% (inactive)

Row | Structure (SMILES) | inhibition
20 | CN(c1ccc(OCC(=O)OCC(=O)Nc2cccc([N+](=O)[O-])c2)cc1)S(=O)(=O)c1ccc(F)cc1 | -2.67% (inactive)
21 | COc1cc(/C=C/C(=O)N2CCc3ccccc3C2)cc(OC)c1OC | -1.38% (inactive)
22 | CCCCCCn1c(=O)n2n(c1=O)C[C@]1(OC(=O)NCc3ccc(OC)c(OC)c3)CN(S(=O)(=O)c3ccc(C)cc3)C[C@]1(O)C2 | 1.56% (inactive)
23 | O=C1Cc2cc(S(=O)(=O)Nc3cccc(F)c3)ccc2N1 | 0.82% (inactive)
24 | O=C(NNC(=O)c1ccccc1O)c1ccccc1O | 3.19% (inactive)
25 | Cc1ccnc(NC(=O)CCC(=O)N(CC(=O)NCCc2ccccc2)Cc2cccs2)c1 | -0.29% (inactive)
26 | CCOc1ccc(S(=O)(=O)NCCC(=O)NCC(C)(C)N2CCOCC2)cc1 | 1.14% (inactive)
27 | Cc1ccccc1OCCC(=O)Nc1c(C)n(C)n(-c2ccccc2)c1=O | -2.86% (inactive)
28 | O=C(Nc1c2c(nn1-c1cccc(Cl)c1)CS(=O)(=O)C2)c1cccs1 | -3.19% (inactive)
29 | CN(C(=O)CN1C(=O)CCSc2ccc(S(=O)(=O)N3CCCC3)cc21)c1ccccc1 | 3.08% (inactive)
30 | Nc1ccc(Cl)c(S(=O)(=O)Nc2ccccc2Cl)c1 | 2.95% (inactive)
31 | CCCN1C(=O)C(NS(=O)(=O)c2ccc(N)cc2)(C(F)(F)F)C(C(=O)OC)=C1C (configuration not stated) | 0.93% (inactive)
32 | O=[N+]([O-])c1cc(S(=O)(=O)CCCN2CCOCC2)ccc1F | -0.41% (inactive)
33 | COc1ccc(-c2cc(C(F)(F)F)nc(S(C)(=O)=O)n2)cc1OC | -5.4% (inactive)
34 | CN(c1ccccn1)c1ncnc2[nH]ncc12 | 0.01% (inactive)
35 | O=C(CCc1ccc(O)cc1)NN=Cc1cc(Br)ccc1O | 3.63% (inactive)
36 | O=C(NCc1ccc2c(c1)OCO2)C(=O)NCC1OCCN1S(=O)(=O)c1ccc(F)cc1 (configuration not stated) | 1.47% (inactive)
37 | O=C1COc2ccc(C(=O)COC(=O)c3ccccc3Cl)cc2N1 | -2.51% (inactive)
38 | COc1ccc(CNC(=O)C(=O)N2CCC3(CC2)OCCN3S(=O)(=O)c2ccc(C)cc2)cc1 | -1.66% (inactive)

Row | Structure (SMILES) | inhibition
39 | COC(=O)CC1=NN(c2nc(C)cc(C)n2)C(=O)C1 | -2.2% (inactive)
40 | O=C1C=C(NCCNc2c(F)c(F)c(CO)c(F)c2F)CCC1 | 0.21% (inactive)
41 | Cc1ccc(S(=O)(=O)/N=C2\C=C(NS(=O)(=O)c3ccc(C)cc3)C(=O)c3ccccc32)cc1 | 38.9% (active)
42 | C=CCNC(=S)N1CCN(CCN=Cc2c(C)[nH]n(-c3ccc([N+](=O)[O-])cc3)c2=O)CC1 | 1.77% (inactive)
43 | COC(=O)C(=Nc1ccccc1)/C(C(=O)C(=O)N(C)c1ccccc1)=C(\O)c1ccc(Cl)cc1 | 4.54% (inactive)
44 | O=C(Nc1nnc(CCN2CCCCC2)s1)c1cccc(Cl)c1 | 0.09% (inactive)
45 | CCOc1ccccc1OCCCNCc1ccccc1 | -2.73% (inactive)
46 | CC(NC(=O)c1ccc(S(=O)(=O)Nc2ccccc2)cc1)c1ccc(S(N)(=O)=O)cc1 (configuration not stated) | 1.2% (inactive)
47 | O=c1oc(-c2ccccc2NS(=O)(=O)c2ccc(Cl)cc2)nc2ccccc12 | 6.09% (inactive)
48 | O=C(NNc1c2ccccc2nc2ccccc12)c1cc2ccccc2cc1O | 64% (active)
49 | COc1ccc(S(=O)(=O)N/N=C\c2ccc(OC)c(COc3ccc(C)cc3[N+](=O)[O-])c2)cc1 | -2.91% (inactive)
50 | COc1ccccc1NS(=O)(=O)c1ccc(C(=O)N2CCN(c3ccccc3O)CC2)cc1 | 3.47% (inactive)
51 | COc1ccc(C(=O)CN2C(=O)NC3(CCc4ccccc43)C2=O)c(OC)c1 (configuration not stated) | -2.52% (inactive)
52 | CCc1c(C)sc(NC(=O)c2cccs2)c1C(N)=O | -1.07% (inactive)
53 | CC(NC(=O)c1ccccc1SCC(=O)N1CCCC1)c1ccccc1 (configuration not stated) | 0.41% (inactive)
54 | CCCCn1c(N)c(N(CC(C)C)C(=O)C2CSC3(C)CCC(=O)N23)c(=O)[nH]c1=O (configuration not stated) | 0.2% (inactive)
55 | COc1ccc(N(CC(=O)N2CCOCC2)S(=O)(=O)c2ccccc2)cc1Cl | -0.45% (inactive)
56 | CCOc1ccc(C(O)Cn2c(=N)n(CCN3CCCCC3)c3ccccc32)cc1 (configuration not stated) | -2.39% (inactive)
57 | CCOC(=O)c1sc(/N=C/Nc2nc(C)c(C(=O)OCC)s2)nc1C | -0.89% (inactive)
